Reference: PubChem BioAssay (Tox21)
Values joined by “and” are separate entries in the source; they are usually repeats but may differ in a detail not shown here. Equal entries are not always repeated. Inconclusive results are not listed. The source holds several records for some structures; these can differ, active in one and inactive in another. Active and inactive are the calls of the source. Calls come from the whole dose curve; as a rule, active = well fitted inhibition curve with a large enough effect in the repeat runs; inconclusive = weak or mixed curves; inactive = no such curve, though single readings can be large or run the other way.

target: Cytochrome P450 2C9 (Homo sapiens) (UniProt P11712); assay: Cytochrome P450 Family 2 Subfamily C Member 9 (CYP2C9) small molecule antagonists: luciferase reporter qHTS assay (AID 1671198); settings: P450-Glo CYP2C9 enzyme assay, luciferin luminescence; series mostly up to 115 µM
Summary of the method: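 P450-Glo proluciferin substrate with CYP2C9 enzyme; 10 min RT preincubation, then NADPH regeneration 1 h at 37C; luciferin detection reagent 20 min RT, luminescence in relative luminescence units.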
% is set by controls: 0 for no effect and ±100 for the full control effect; potency is the fitted concentration of half-maximal effect.
Note: nearly all actives have a fitted effect of over 50% in size.

Chain of Cytochrome P450 2C9 (Homo sapiens) (P11712 whole entry, looked up): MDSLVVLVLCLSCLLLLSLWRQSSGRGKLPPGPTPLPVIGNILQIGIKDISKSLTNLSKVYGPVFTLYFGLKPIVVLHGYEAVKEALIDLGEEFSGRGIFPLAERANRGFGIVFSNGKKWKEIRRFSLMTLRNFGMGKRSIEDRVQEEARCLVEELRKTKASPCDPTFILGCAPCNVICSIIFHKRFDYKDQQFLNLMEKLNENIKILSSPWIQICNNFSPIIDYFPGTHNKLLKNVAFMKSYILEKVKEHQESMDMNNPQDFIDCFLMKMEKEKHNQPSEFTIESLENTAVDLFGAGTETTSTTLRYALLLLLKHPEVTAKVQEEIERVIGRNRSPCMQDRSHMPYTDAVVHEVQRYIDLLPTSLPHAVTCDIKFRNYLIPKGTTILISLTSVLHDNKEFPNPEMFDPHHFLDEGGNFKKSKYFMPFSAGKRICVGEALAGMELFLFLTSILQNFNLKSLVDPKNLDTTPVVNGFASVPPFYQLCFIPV

Row | Structure (SMILES) | Potency | activity change, negative = inhibition
1 | Cc1ccc(-c2ccccc2)cc1 | inactive | 
2 | CCCC1CCC(=O)CC1 | inactive | 
3 | c1ccc(SSc2ccccc2)cc1 | 31.9 µM (active) | 
4 | OC[C@H]1O[C@H](O[C@H]2O[C@H](CO)[C@@H](O)[C@H](O)[C@H]2O)[C@H](O)[C@@H](O)[C@@H]1O | inactive | 
5 | Cc1cc(C(C#N)c2ccc(Cl)cc2)c(Cl)cc1NC(=O)c1cc(I)cc(I)c1O (stereo unspecified) | 17.4 µM (active) | 
6 | CC(C)(C)c1csc(-c2cc3cc(OCc4ccccc4CC(=O)O)ccc3o2)n1 | 56.4 µM (active) | 
7 | O=[N+]([O-])c1cccc(C(F)(F)F)c1 | inactive | 
8 | COC(=O)Nc1nc2ccc(C(=O)c3ccccc3)cc2[nH]1 | inactive | 
9 | CCc1cccc(CC)c1NC(=O)CN(CC(=O)O)CC(=O)O | inactive | 
10 | Cc1c2ccccc2c(C)c2c1ccc1ccccc12 | 22.2 µM (active) and 25.2 µM (active) | 
11 | O=c1[nH]c2ccccc2n1CCCN1CCN(C(c2ccccc2)c2ccccc2)CC1 | 17.4 µM (active) | 
12 | C#C[C@]1(OC(C)=O)CC[C@H]2[C@@H]3CCC4=C[C@@H](OC(C)=O)CC[C@@H]4[C@H]3CC[C@@]21C | 12.3 µM (active) | 
13 | Cc1c(C)c([N+](=O)[O-])c(C(C)(C)C)c([N+](=O)[O-])c1C | 35.6 µM (active) | 
14 | CCN(CC)c1ccc2c(-c3ccc(S(=O)(=O)O)cc3S(=O)(=O)[O-])c3ccc(=[N+](CC)CC)cc-3oc2c1 | 16.4 µM (active) | 
15 | S=c1nccc[nH]1 | 20 µM (active) | 
16 | Nc1nc(N)nc(-c2cc(Cl)ccc2Cl)n1 | inactive | 
17 | Oc1ccccc1O | inactive | 
18 | Cc1cc(-n2nc3ccc(Cl)cc3n2)c(O)c(C(C)(C)C)c1 | inactive | 
19 | [Cl][Pt-2]([Cl])([Cl])[Cl] | 25.3 µM (active) | 

Row | Structure (SMILES) | Potency | activity change, negative = inhibition
20 | Cc1cccc2cccnc12 | inactive | 
21 | CC1=Nc2ccccc2C1(C)C | 40 µM (active) | 
22 | COC1=C(OC)C(=O)C(CCCCCCCCCCO)=C(C)C1=O | 11 µM (active) | 
23 | CCCCCCCCCCCCCC[N+](C)(C)Cc1ccccc1 | 80.9 µM (active) | 
24 | CN1CCCCC1CCN1c2ccccc2Sc2ccc(S(C)=O)cc21 (stereo unspecified) | inactive | 
25 | C[C@@H](O)[C@H](N)C(=O)O |  | 17.9% [at 23.6 µM] (inactive)
26 | CC(=O)[C@H]1CC[C@H]2[C@@H]3CCC4=CC(=O)CC[C@]4(C)[C@H]3CC[C@]12C | 22.3 µM (active) and 25.2 µM (active) | 
27 | COc1cc2nc(N3CCN(C(=O)c4ccco4)CC3)nc(N)c2cc1OC |  | 1.12% [at 23.6 µM] (inactive)
28 | CCn1c2ccccc2c2cc([N+](=O)[O-])ccc21 | inactive | 
29 | Cc1c(F)c(N2CCNC(C)C2)cc2c1c(=O)c(C(=O)O)cn2C1CC1 (stereo unspecified) | inactive | 
30 | Fc1ccc(C(c2ccc(F)cc2)N2CCNCC2)cc1 | inactive | 
31 | O=C1c2ccccc2C(=O)N1SC1CCCCC1 | 3.99 µM (active) and 7.1 µM (active) | 
32 | CCCCCC(C)OC(=O)COc1ccc(Cl)c2cccnc12 (stereo unspecified) | 11.2 µM (active) | 
33 | OC12N=C(c3ccccc3)SC1Cc1cc(Cl)ccc12 (stereo unspecified) | 0.894 µM (active) | 
34 | CCCCOC(=O)CC | inactive | 
35 | Cc1cc(-c2ccc(N=Nc3cc(S(=O)(=O)O)c4ccccc4c3N)c(C)c2)ccc1N=Nc1cc(S(=O)(=O)O)c2ccccc2c1N | inactive | 
36 | C=CC(=O)OCCOC(=O)C=C | inactive | 
37 | Cc1ccc(O)c(N)c1 | 15.9 µM (active) | 
38 | C=C(CC)C(=O)c1ccc(OCC(=O)O)c(Cl)c1Cl | 8.88 µM (active) and 5.49 µM (active) | 

target: Cytochrome P450 1A2 (Homo sapiens) (UniProt P05177); assay: Cytochrome P450 Family 1 Subfamily A Member 2 (CYP1A2) small molecule antagonists: luciferase reporter qHTS assay (AID 1671199); settings: P450-Glo CYP1A2 enzyme, luciferin luminescence, 1 h; series mostly up to 115 µM
Summary of the method: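 P450-Glo CYP1A2, 1536-well qHTS: enzyme/proluciferin substrate + cpd (DMSO), 10 min RT; NADPH regen, 1 h RT; detection reagent, 20 min; luminescence, RLU.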

Chain of Cytochrome P450 1A2 (Homo sapiens) (P05177 whole entry, looked up): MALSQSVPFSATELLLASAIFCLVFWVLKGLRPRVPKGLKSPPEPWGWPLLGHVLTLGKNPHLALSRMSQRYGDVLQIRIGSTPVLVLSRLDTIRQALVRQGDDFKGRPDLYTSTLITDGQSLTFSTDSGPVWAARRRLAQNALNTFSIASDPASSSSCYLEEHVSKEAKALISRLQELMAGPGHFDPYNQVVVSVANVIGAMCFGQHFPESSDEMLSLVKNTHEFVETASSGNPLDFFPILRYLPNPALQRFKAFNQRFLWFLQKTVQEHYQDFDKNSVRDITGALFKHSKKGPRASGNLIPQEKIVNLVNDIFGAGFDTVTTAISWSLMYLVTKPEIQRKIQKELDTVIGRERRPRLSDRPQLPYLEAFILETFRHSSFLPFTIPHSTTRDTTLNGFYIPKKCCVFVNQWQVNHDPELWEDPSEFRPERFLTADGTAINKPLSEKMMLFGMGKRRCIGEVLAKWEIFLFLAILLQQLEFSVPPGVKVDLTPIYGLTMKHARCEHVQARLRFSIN

Row | Structure (SMILES) | Potency | activity change, negative = inhibition
39 | Cc1ccc(-c2ccccc2)cc1 | inactive | 
40 | CCCC1CCC(=O)CC1 | inactive | 
41 | c1ccc(SSc2ccccc2)cc1 | 3.19 µM (active) | 
42 | OC[C@H]1O[C@H](O[C@H]2O[C@H](CO)[C@@H](O)[C@H](O)[C@H]2O)[C@H](O)[C@@H](O)[C@@H]1O | 63.7 µM (active) | 
43 | Cc1cc(C(C#N)c2ccc(Cl)cc2)c(Cl)cc1NC(=O)c1cc(I)cc(I)c1O (stereo unspecified) | inactive | 
44 | CC(C)(C)c1csc(-c2cc3cc(OCc4ccccc4CC(=O)O)ccc3o2)n1 | inactive | 
45 | O=[N+]([O-])c1cccc(C(F)(F)F)c1 | inactive | 
46 | COC(=O)Nc1nc2ccc(C(=O)c3ccccc3)cc2[nH]1 | 12.9 µM (active) | 
47 | CCc1cccc(CC)c1NC(=O)CN(CC(=O)O)CC(=O)O | inactive | 
48 | Cc1c2ccccc2c(C)c2c1ccc1ccccc12 | 626 nM (active) and 1.78 µM (active) | 
49 | O=c1[nH]c2ccccc2n1CCCN1CCN(C(c2ccccc2)c2ccccc2)CC1 | inactive | 
50 | C#C[C@]1(OC(C)=O)CC[C@H]2[C@@H]3CCC4=C[C@@H](OC(C)=O)CC[C@@H]4[C@H]3CC[C@@]21C | inactive | 
51 | Cc1c(C)c([N+](=O)[O-])c(C(C)(C)C)c([N+](=O)[O-])c1C | 20 µM (active) | 
52 | CCN(CC)c1ccc2c(-c3ccc(S(=O)(=O)O)cc3S(=O)(=O)[O-])c3ccc(=[N+](CC)CC)cc-3oc2c1 | 20.7 µM (active) | 
53 | S=c1nccc[nH]1 | 35.6 µM (active) | 
54 | Nc1nc(N)nc(-c2cc(Cl)ccc2Cl)n1 | 17.4 µM (active) | 
55 | Oc1ccccc1O | inactive | 
56 | Cc1cc(-n2nc3ccc(Cl)cc3n2)c(O)c(C(C)(C)C)c1 | inactive | 
57 | [Cl][Pt-2]([Cl])([Cl])[Cl] | 35.7 µM (active) | 

Row | Structure (SMILES) | Potency | activity change, negative = inhibition
58 | Cc1cccc2cccnc12 | 44.5 µM (active) | 
59 | CC1=Nc2ccccc2C1(C)C | 63.4 µM (active) | 
60 | COC1=C(OC)C(=O)C(CCCCCCCCCCO)=C(C)C1=O | 15.5 µM (active) | 
61 | CCCCCCCCCCCCCC[N+](C)(C)Cc1ccccc1 | 72.1 µM (active) and inactive | 
62 | CN1CCCCC1CCN1c2ccccc2Sc2ccc(S(C)=O)cc21 (stereo unspecified) | inactive | 
63 | C[C@@H](O)[C@H](N)C(=O)O |  | 12.2% [at 23.6 µM] (inactive)
64 | CC(=O)[C@H]1CC[C@H]2[C@@H]3CCC4=CC(=O)CC[C@]4(C)[C@H]3CC[C@]12C | 31.7 µM (active) | 
65 | COc1cc2nc(N3CCN(C(=O)c4ccco4)CC3)nc(N)c2cc1OC |  | 1.24% [at 23.6 µM] (inactive)
66 | CCn1c2ccccc2c2cc([N+](=O)[O-])ccc21 | 1.12 µM (active) | 
67 | Cc1c(F)c(N2CCNC(C)C2)cc2c1c(=O)c(C(=O)O)cn2C1CC1 (stereo unspecified) | inactive | 
68 | Fc1ccc(C(c2ccc(F)cc2)N2CCNCC2)cc1 | inactive | 
69 | O=C1c2ccccc2C(=O)N1SC1CCCCC1 | 35.5 µM (active) and 35.6 µM (active) | 
70 | CCCCCC(C)OC(=O)COc1ccc(Cl)c2cccnc12 (stereo unspecified) | 5.03 µM (active) | 
71 | OC12N=C(c3ccccc3)SC1Cc1cc(Cl)ccc12 (stereo unspecified) | 1.78 µM (active) | 
72 | CCCCOC(=O)CC | inactive | 
73 | Cc1cc(-c2ccc(N=Nc3cc(S(=O)(=O)O)c4ccccc4c3N)c(C)c2)ccc1N=Nc1cc(S(=O)(=O)O)c2ccccc2c1N | inactive | 
74 | C=CC(=O)OCCOC(=O)C=C | inactive | 
75 | Cc1ccc(O)c(N)c1 | 40 µM (active) | 
76 | C=C(CC)C(=O)c1ccc(OCC(=O)O)c(Cl)c1Cl | inactive | 
